Screening results as filed in PubChem.
Rows were chosen to be rich in hits. Some 1.8% of all compounds tested hit in one or more screens of this group.
Fam108B inh = counter-screen for RBBP9 inhibitors: inhibitors of mouse Fam108B. recombinant Fam108B, FP-Rh probe fluorescence polarization. inhibition, % at 9.51 µM. 300,000 tested, 0.33% active. AID 1947;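 active means inhibition above the screen mean inhibition plus 3 SD, computed separately per campaign, cut at about 18% in these data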;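 further: inhibitors lower polarization as less probe binds the enzyme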
LYPLA2 counter = LYPLA2 (human) inhibition in PME1 counter-screen | O95372 | recombinant LYPLA2, FP-Rh probe fluorescence polarization | inhibition, % at 5.9 µM | 320,000 tested, 0.38% active;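 active means inhibition above the screen-wide mean plus 3 SD, limit set per campaign, cut at about 26% in these data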;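 further: 0% = LYPLA2 with DMSO and 100% = wells lacking LYPLA2 enzyme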
Target sequence (O95372 whole entry, looked up): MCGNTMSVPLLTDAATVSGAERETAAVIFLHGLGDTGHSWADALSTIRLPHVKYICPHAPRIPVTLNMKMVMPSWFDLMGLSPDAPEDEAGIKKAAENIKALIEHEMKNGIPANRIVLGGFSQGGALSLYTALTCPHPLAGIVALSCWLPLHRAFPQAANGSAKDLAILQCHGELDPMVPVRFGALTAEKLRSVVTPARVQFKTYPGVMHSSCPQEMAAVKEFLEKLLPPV
GSTO1 counter = counter-screen for RBBP9 inhibitors: inhibitors of human GSTO1; inhibition, % at 5.96 µM; recombinant GSTO1, activity-based probe fluorescence polarization; P78417; 300,000 tested, 1.1% active;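 active means inhibition above the campaign mean inhibition plus 3 SD, cut at about 35% in these data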;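 further: 0% = GSTO1-1 with DMSO and 100% = wells lacking GSTO1-1 enzyme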
Target sequence (P78417 whole entry, looked up): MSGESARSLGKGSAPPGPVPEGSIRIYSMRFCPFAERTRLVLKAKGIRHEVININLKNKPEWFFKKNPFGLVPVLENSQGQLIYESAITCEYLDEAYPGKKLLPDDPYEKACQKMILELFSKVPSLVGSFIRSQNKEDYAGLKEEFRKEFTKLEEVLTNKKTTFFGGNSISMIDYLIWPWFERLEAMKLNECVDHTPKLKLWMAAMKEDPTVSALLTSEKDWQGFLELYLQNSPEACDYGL
PME-1 inh = blocks human protein phosphatase methylesterase 1; recombinant PME-1, FP-Rh probe fluorescence polarization; inhibition, % at 5.9 µM; 320,000 tested, 0.53% active; AID 2130;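 active means inhibition above the campaign mean of all compounds plus 3 SD, cut at about 26% in these data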;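 further: competitive labeling of PME-1 active site by serine hydrolase directed probe; 0% = PME-1 with DMSO and 100% = wells lacking PME-1 enzyme; inhibitors block probe labeling so polarization falls and inhibition rises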
LYPLA1 inh = blocks human lysophospholipase 1, a PME1 counter-screen; O75608; recombinant LYPLA1, FP-Rh probe fluorescence polarization; inhibition, % at 5.9 µM; 320,000 tested, 0.16% active;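 active means inhibition above the mean of all tested compounds plus 3 SD, set per campaign, cut at about 14% in these data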;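 further: inhibitors block serine hydrolase probe labeling of LYPLA1 so polarization falls; 0% = enzyme with DMSO and 100% = wells lacking LYPLA1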
Target sequence (O75608 whole entry, looked up): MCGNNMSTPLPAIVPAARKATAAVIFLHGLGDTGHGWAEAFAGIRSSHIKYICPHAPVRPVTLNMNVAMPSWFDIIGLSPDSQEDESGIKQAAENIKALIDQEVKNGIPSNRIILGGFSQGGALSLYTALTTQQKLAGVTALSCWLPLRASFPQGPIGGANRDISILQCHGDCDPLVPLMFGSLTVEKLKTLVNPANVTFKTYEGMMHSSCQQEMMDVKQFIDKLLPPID
PAD4 FP inh = blocks human protein arginine deiminase 4. Q9UM07. recombinant PAD4, RCA probe fluorescence polarization. inhibition, % at 6.36 µM. 330,000 tested, 0.41% active. AID 485272;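 active means percent inhibition above a cutoff equal to the mean of all tested compounds plus 3 SD, cut at about 15% in these data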;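 further: 0% = PAD4 with RCA probe and DMSO and 100% = probe without PAD4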
GSTO1 inh conf = GSTO1 (human) inhibition, confirmation | shares compounds with GSTO1 counter | recombinant GSTO1, probe fluorescence polarization | inhibition, % at 5.96 µM | 2,400 tested, 54% active | AID 2176;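 active means inhibition above the primary screen's cutoff, its mean inhibition plus 3 SD, cut at about 35% in these data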;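 further: loss of polarization as inhibitors block binding of rhodamine sulfonate ester activity probe; 0% = GSTO1 with DMSO and 100% = wells lacking GSTO1 enzyme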
GSTO1 ABPP inh = inhibitors of recombinant human GSTO1. gel ABPP SE-Rh probe fluorescence. 130 tested, 30% active. inhibition, % at 1 µM. shares compounds with GSTO1 counter;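 active means inhibition of the enzyme GSTO1 above about 75%, limit read from the data; inactive means inhibition below that limit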
The depositor's hits bear a star; nt = no result shown.

SMILES | Fam108B inh | LYPLA2 counter | GSTO1 counter | PME-1 inh | LYPLA1 inh | PAD4 FP inh | GSTO1 inh conf | others
Cc1cc(=O)oc(C)c1C(=O)O | -1.1 | 3.3 | -1.2 | 4.0 | 1.7 | -2.8 | nt
COc1ccc(NC(=O)CSc2nc(N)c(C(=O)Nc3ccc(N(C)C)cc3)s2)cc1 | 7.2 | -6.2 | 13.9 | 2.8 | -7.8 | -10.4 | nt
COc1cccc(N(C(=O)CCl)C(C(=O)NCCc2ccccc2)c2cccs2)c1 (stereo unspecified) | -4.4 | -0.5 | 93.8* | -4.5 | -1.8 | 11.0 | 95.3* | GSTO1 ABPP inh=75.0*
O=C(O)c1cccc(NS(=O)(=O)c2ccc3nnn(O)c3c2)c1 | 4.6 | -0.4 | -2.2 | 0.1 | 1.9 | -2.3 | nt
O=[N+]([O-])c1ccccc1N/N=C/c1cccc(O)c1O | 7.7 | 0.6 | 48.5* | 3.1 | 3.9 | 1.4 | 8.1
CC(=O)Oc1ccc(-c2cc3c(OC(C)=O)cc(OC(C)=O)cc3oc2=O)cc1 | 2.0 | 4.1 | 43.5* | 3.2 | -1.1 | 2.4 | 11.2
Cc1ccc(OC(C)C(=O)Nc2ncc(Cl)cc2Cl)c([N+](=O)[O-])n1 (stereo unspecified) | nt | nt | nt | nt | nt | -1.2 | nt
CNCc1ccccc1Sc1ccc(O)c(O)c1 | 5.1 | 7.8 | 73.8* | 3.7 | 1.1 | -0.6 | 71.4*
COCCCNC(=S)N(Cc1ccccc1)Cc1ccccc1 | -1.8 | 4.5 | 0.2 | -5.2 | -0.6 | -5.6 | nt
Cc1ccc2nc(N3CCC(C(=O)O)CC3)nc(-c3ccccc3)c2c1 | 1.1 | 3.6 | 54.1* | -6.0 | -4.4 | -2.9 | 57.7*
CCOCCCNC(=O)C(c1ccccc1)N(Cc1cccs1)C(=O)CNC(C)=O (stereo unspecified) | 8.0 | 5.9 | -4.6 | -4.1 | 1.4 | 4.8 | nt
CCN(CCCNS(=O)(=O)c1ccc2c(c1)oc(=O)n2C)c1cccc(C)c1 | 0.3 | -2.4 | 38.2* | -0.7 | -2.2 | 1.5 | 36.2*
COc1ccc(COCC(O)CN2CCN(S(=O)(=O)c3ccc(C(C)C)cc3)CC2)cc1 (stereo unspecified) | nt | 6.1 | nt | -0.9 | 1.5 | 2.1 | nt
COc1cc(C(=O)NCC(=O)NNC(=O)CN(C)S(=O)(=O)c2ccc(Cl)cc2)cc(OC)c1OC | nt | nt | nt | nt | nt | -1.4 | nt
CCN(CC)c1ccc(NS(=O)(=O)c2ccc(OC)cc2)cc1 | 0.3 | 4.3 | 56.0* | 10.9 | -1.9 | 2.9 | 56.0*
Cc1ccc(NC(=O)Cn2c(=O)c(C)nc3ccccc32)cc1 | -1.7 | 12.5 | -0.9 | -2.8 | -0.1 | -6.6 | nt
O=C(CCl)c1ccc2c(c1)CCN2C(=O)C1CCCCC1 | 3.2 | -5.5 | 41.7* | 0.0 | -1.2 | 0.5 | 63.5*
Cc1ccc(S(=O)(=O)N(C)CC(=O)Nc2nc3ccccc3s2)cc1 | 1.2 | 5.3 | 1.2 | -1.3 | 0.3 | 0.8 | nt
COc1ccc(NC(=O)CN(C)C(=O)c2cc3c(s2)CCC3)cc1 | -0.8 | -1.4 | 59.1* | -1.0 | -4.0 | -3.6 | 16.6
CC1CCC(NC(=O)c2ccc(NC(=O)CC3SC(N4CCCC4)=NC3=O)cc2)CC1 (stereo unspecified) | 1.7 | 1.6 | 5.4 | 1.9 | -0.2 | 0.3 | nt
CC1=NN(c2ccc(C(=O)O)cc2)C(=O)/C1=C\c1ccc(OC(=O)c2cccs2)cc1 | 8.4 | 7.5 | 54.5* | 3.3 | -1.2 | 4.7 | 2.8
CCOC(=O)C1=C(Cc2ccc(F)cc2)C(=O)c2ccccc2C1=O | 7.4 | 3.9 | 38.0* | 3.7 | -1.6 | -37.0 | 3.5
COc1ccccc1N(O)C1CC(=O)N(c2ccc(Br)cc2)C1=O (stereo unspecified) | 14.7 | 1.4 | 51.0* | 10.6 | 1.7 | -6.9 | 11.6
COc1ccc2nc3cccc(OC)c3nc2c1 | 8.0 | 4.5 | 56.5* | -2.7 | 0.2 | -0.7 | 87.4*
Cc1ccc(NC2=C(N3CCOCC3)C(=O)c3ccccc3C2=O)cc1 | 10.7 | 6.1 | 48.0* | 6.8 | 3.2 | -12.6 | 21.1
SMILES | Fam108B inh | LYPLA2 counter | GSTO1 counter | PME-1 inh | LYPLA1 inh | PAD4 FP inh | GSTO1 inh conf | others
CC(=O)Nc1ccc(S(=O)(=O)NC2=C(N3CCN(C)CC3)C(=O)c3ccccc3C2=O)cc1 | 1.8 | -7.2 | 42.8* | -3.7 | -5.2 | -8.8 | 37.9*
Cc1cc(C(=O)CSc2nnc(N)s2)c(C)n1C1CC1 | -1.3 | 3.3 | 5.8 | -1.4 | 3.6 | -2.7 | nt
Cc1oc2c(c1C(=O)O)C(=O)c1ccccc1C2=O | 3.5 | 1.1 | 60.5* | 4.4 | -0.5 | 9.3 | 61.7*
CNC(=S)NNC(=O)c1ccc(C(C)(C)C)cc1 | 2.1 | -14.8 | 2.3 | -3.7 | -0.9 | -0.1 | nt
COC(=O)c1ccc(CC(=O)c2ccc(O)cc2O)o1 | 0.2 | -4.6 | 11.3 | -10.3 | -6.7 | -2.7 | nt
O=c1c(N2CCOCC2)coc2ccccc12 | 0.5 | 2.3 | 0.8 | 2.1 | 1.1 | 0.6 | nt
O=C(NCCNC(=O)c1ccccc1Cl)c1ccco1 | -3.3 | 8.0 | 1.2 | 2.2 | 8.2 | 2.3 | nt
Cc1cc(NS(=O)(=O)c2ccc(Nc3nc(-c4ccc(C)c(C)c4)cs3)cc2)no1 | 2.5 | 5.8 | 9.0 | 19.1 | 8.8 | -1.6 | nt
O=C(NC1CCCCC1)C(c1cccnc1)N(C(=O)CCl)c1ccccc1Cl (stereo unspecified) | 0.6 | 7.7 | 87.7* | 5.0 | 2.4 | -1.7 | 83.5* | GSTO1 ABPP inh=40.0
Cc1ccc(-n2c(C)cc(C(=O)CN3CCCCC3)c2C)cc1 | 0.9 | 2.4 | 5.1 | -4.5 | 1.9 | -8.1 | nt
Cc1ccc(NC(=O)C2CC(=O)Nc3ncnn32)cc1Cl (stereo unspecified) | -1.5 | 5.1 | -2.1 | 5.0 | 0.7 | -5.4 | nt
O=[N+]([O-])c1ccc(COn2nnc3ccccc32)cc1 | -6.0 | 2.6 | 5.7 | 6.2 | 1.0 | 1.8 | nt
N#Cc1ccccc1S(=O)(=O)N1CCN(C(=O)Cc2coc3cc(O)ccc23)CC1 | nt | -1.0 | nt | -0.5 | -0.4 | 1.8 | nt
COCCCNC1=C(Cl)C(=O)c2ccccc2C1=O | 1.5 | -1.6 | 48.4* | 2.6 | 0.4 | -11.2 | 12.5
COc1ccc(/C=C/C(=O)OCC(=O)Nc2ccc(Cl)cn2)cc1 | -2.4 | 0.8 | -0.8 | 1.3 | -4.8 | -0.6 | nt
O=C(O)C1(c2cccc(Cl)c2)CCC1 | 0.6 | 1.8 | -3.0 | -0.8 | -0.9 | 2.4 | nt
O=C(NCCc1ccc(O)c(O)c1)C1COc2ccccc2O1 (stereo unspecified) | 3.7 | -6.3 | 55.0* | 2.2 | -4.4 | -5.3 | 9.0
CCN(CC)CCCNc1nc2ccccc2[nH]1 | -1.1 | 1.2 | 9.1 | -1.2 | 0.6 | 4.2 | nt
COc1ccccc1C(=O)NC(=O)COC(=O)Cn1[nH]c(=O)c2ccccc2c1=O | 1.5 | 6.2 | 9.5 | 6.8 | -1.6 | 3.6 | nt
Oc1ccc(O)c(/C(=N/Nc2ccccc2)c2ccccc2)c1 | 5.4 | 1.5 | 39.8* | 3.2 | -0.9 | -15.2 | 5.7
